Source: PubChem BioAssay (NCATS)
Results filed as inconclusive are left out. A number with no mark means an inactive call. Calls of active or inactive are those of the source. Calls come from the whole dose curve; as a rule, active = well fitted inhibition curve with a large enough effect; inconclusive = small, poorly fitted or top-dose-only effect; inactive = no such curve, though single readings can be large or run the other way.

Biological target: Furin (Homo sapiens) (UniProt P09958)
Assay: Furin counterscreen qHTS for Zika virus inhibitors (AID 1347149); note: nearly all actives have a fitted effect of over 70% in size;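 for activity change, negative = inhibition: purified recombinant full-length human furin enzyme at 5 nM; fluorescence gain from furin cutting a BOC-RVRR-AMC peptide substrate over 15 min; top concentration of the series differs between compounds; plate controls were no-inhibitor control for no effect and no-enzyme control for full effect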
Settings: furin enzymatic counterscreen, fluorogenic substrate; series mostly up to 57.5 µM; activity change, negative = inhibition: at the top concentration
Method in brief: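 Counterscreen measures cleavage of 2 microM BOC-RVRR-AMC, below its ~15 microM Km, by 5 nM full-length human furin at pH 7.0 after a 15-min compound preincubation. Inhibition derives from the 15-min fluorescence increase at 37C.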
Potency is the fitted concentration of half-maximal effect.

Sequence of Furin (Homo sapiens) (P09958 whole entry, looked up): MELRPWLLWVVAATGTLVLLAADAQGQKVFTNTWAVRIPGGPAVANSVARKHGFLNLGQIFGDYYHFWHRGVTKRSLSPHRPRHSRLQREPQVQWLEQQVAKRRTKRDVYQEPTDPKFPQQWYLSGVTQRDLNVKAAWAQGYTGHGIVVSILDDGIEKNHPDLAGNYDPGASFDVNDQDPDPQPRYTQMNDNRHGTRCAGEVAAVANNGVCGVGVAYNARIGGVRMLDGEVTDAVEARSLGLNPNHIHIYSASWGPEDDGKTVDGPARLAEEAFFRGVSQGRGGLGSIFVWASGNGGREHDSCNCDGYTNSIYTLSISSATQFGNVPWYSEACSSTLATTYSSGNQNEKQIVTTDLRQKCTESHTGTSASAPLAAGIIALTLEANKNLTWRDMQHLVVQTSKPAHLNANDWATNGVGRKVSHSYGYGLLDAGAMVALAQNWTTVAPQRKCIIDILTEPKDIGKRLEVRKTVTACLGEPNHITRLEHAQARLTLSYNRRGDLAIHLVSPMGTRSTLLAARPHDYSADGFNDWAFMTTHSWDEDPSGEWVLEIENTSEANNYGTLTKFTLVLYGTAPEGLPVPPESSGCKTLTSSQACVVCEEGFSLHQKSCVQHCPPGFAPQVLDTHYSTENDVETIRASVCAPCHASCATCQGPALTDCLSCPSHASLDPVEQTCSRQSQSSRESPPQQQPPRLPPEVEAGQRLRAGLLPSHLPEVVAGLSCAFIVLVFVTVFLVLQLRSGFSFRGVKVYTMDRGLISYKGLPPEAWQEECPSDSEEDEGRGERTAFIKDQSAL

SMILES	Potency
N[C@@H](Cc1cc(I)c(Oc2cc(I)c(O)c(I)c2)c(I)c1)C(=O)O	inactive
O=C(O)c1cn(-c2ccc(F)cc2)c2cc(N3CCNCC3)c(F)cc2c1=O	24.1 µM (active)
S=c1nc[nH]c2nc[nH]c12	inactive
Cc1nc(-c2ccc(OCC(C)C)c(C#N)c2)sc1C(=O)O	24.1 µM (active)
COc1c2occc2cc2ccc(=O)oc12	inactive

System: Zika virus NS2B-NS3 protease (unlinked)
Assay: Optimization of GU AMC qHTS for Zika virus inhibitors: Unlinked NS2B-NS3 protease assay (AID 1347151); note: nearly all actives have a fitted effect of over 80% in size;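 for activity change, negative = inhibition: 0% = no-inhibitor control and -100% = no-enzyme control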
Settings: recombinant ZIKV NS2B-NS3 protease, fluorogenic AMC substrate; series mostly up to 52.5 µM; activity change, negative = inhibition: at the top concentration
Method in brief: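 Percent inhibition is derived from the 15-min change in AMC fluorescence, normalized against no-inhibitor and no-enzyme controls, then fitted to a 4-parameter Hill curve. Aprotinin was the intraplate control.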

SMILES	Potency	activity change, negative = inhibition
O=c1cc(N2CCOCC2)oc2c(-c3ccccc3)cccc12	26.7 µM (active)	–
Cc1cccc(C#Cc2ccccc2)n1	–	-6.63%
S=c1nc[nH]c2nc[nH]c12	inactive	–
Cc1cc(Cl)ccc1OCCCC(=O)NO	–	-26.4%
O=C1c2ccccc2-c2n[nH]c3cccc1c23	11.9 µM (active)	–
CCOC(=O)C(C)Oc1cccc2c(=O)n(CC(=O)Nc3ccc4c(c3)OCCO4)ccc12 (stereo not drawn)	21.2 µM (active)	–
COc1ccc2cc([C@H](C)C(=O)O)ccc2c1	23.8 µM (active)	–
CN(C)CCCC1(c2ccc(F)cc2)OCc2cc(C#N)ccc21 (stereo not drawn)	–	8.6%
